Assay results published in PubChem BioAssay (NCI).
“And” between values parts separate entries of the source, which are not always exact repeats. Equal values may be shown once. Compounds without any hit were thinned out: in the full panel of roughly 83,000, 20% have a hit.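 Step 1: grow cells in 96-well plates. Step 2: add test compound at a single concentration. Step 3: incubate 48 h. Step 4: record percent growth.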 Values without a mark were called inactive. The source made the active and inactive calls. How the source made its calls: active means growth percent below 10; inactive means the rest.

These molecules were tested on MDA-MB-468 breast (assay: NCI-60 one-dose screen, 48 h (100 = growth as untreated, 0 = no growth, -100 = all killed)). Conditions: 10 µM unless noted.

| SMILES | growth |
| --- | --- |
| CCN1CCN(CCNc2nccc(-c3c(-c4cccc(OC)c4)nc4occn34)n2)S1(=O)=O | 100% |
| O=S(=O)(NCCCNc1nccc(-c2[nH]c(-c3ccccc3)nc2-c2ccc(F)c(O)c2)n1)c1cccc(F)c1 | 66.5% |
| COc1ccc2c(c1)c(-c1nnc(N)nc1-c1c[nH]c3ccc(F)cc13)cn2C | 2.84% (active) |
| COc1cccc2cc(-c3cc4ccccc4[nH]3)/c(=N/C(=S)Nc3ccc(C)cc3)oc12 | 81.6% |
| CCCCC(=O)Nc1nc2ccc(SCCC)cc2s1 | 20% |
| CN1C(=O)C(C(=O)/C=C/c2ccccc2C(=O)O)C(=O)N(C)C1=O | 102% |
| O=S(=O)(NCCCNc1nccc(-c2c(-c3ccc(F)c(O)c3)nc3occn23)n1)c1ccc(Cl)cc1 | 62.2% |
| c1coc(CSc2ncnc3nc[nH]c23)c1 | 96% |
| O=C(NCc1cccnc1)c1cc(-c2csc3c(=O)cc(N4CCOCC4)oc23)cc2c1OCCO2 | 10.7% |
| COc1cc2nccc(Oc3ccc(NC(=O)C4(C(=O)Nc5ccc(F)cc5)CC4)cc3)c2cc1Oc1ccc(N)cn1 | 31.7% |
| COc1ccc2[nH]c(C(=O)OCc3ccc4c(Br)cc(Br)c(O)c4n3)cc2c1 | -77.4% (active) |
| Cn1c2c(Cl)c(Cl)ccc2c2c(C#N)c[nH]c(=O)c21 | 111% |
| CCOC(=O)N1C2CCC(C2)N1C(=O)OCC | 105% |
| O=C(C(=O)N1CCOCC1)c1ccc(OC2OC(CO)C(O)C(O)C2O)cc1 (stereo not given) | 105% |
| Cc1cc(O)cc(-c2nn(C)cc2-c2cc(N3CCOCC3)nc(-c3cccnc3)n2)c1 | -3.22% (active) |
| C=C1[C@@H](O)C[C@H]2C(C)(C)C[C@H](Cl)C[C@]2(C)[C@H]1C[C@H](O)[C@H]1CC(=O)NC1=O | -47.5% (active) |
| O=P([O-])(O)OP(=O)([O-])O.[NH-][C@H]1CCCC[C@@H]1[NH-].[OH-].[OH-].[Pt+4] | 102% |
| CC12CCC3C(CCC4CC(O)CCC43C)C1C/C(=C/O)C(=O)O2 (stereo not given) | 108% |
| O=c1[nH]c2ccc(Cl)cc2cc1CSc1ccccc1Nc1nccc(-c2ccc(Cl)cc2)n1 | 93.3% |
| N#Cc1c(Nc2ccc(N3CCOCC3)cc2)nc(SCC(=O)c2ccc(Br)cc2)nc1-c1ccccc1 | 113% |

| SMILES | growth |
| --- | --- |
| O=S(=O)(NCCNc1nccc(-c2c(-c3cccc(F)c3)nc3sccn23)n1)c1ccc(Cl)cc1 | 64.5% |
| CN(C)c1ccc2c(c1)OC(N)=C(C#N)C2c1ccc2c(c1)CCCN2C (stereo not given) | 20.6% |
| O=C(O)COCC(=O)O | 93.6% |
| O=S(=O)(NCCNc1cc(-c2cn(-c3ccccc3)nc2-c2cccc(O)c2)ccn1)c1ccc(F)cc1 | -22.4% (active) |
| Cc1ccc(C(=O)CSc2nnc(-c3ccc(-c4ccc(Cl)cc4)nc3C)o2)cc1 | 94.9% |
| Nc1ccc2cc(Br)c3ccccc3c2c1 | 4.15% (active) |
| COc1ccc(CNC(=O)COc2ccc(/C=N/Nc3nc4ccccc4s3)cc2)cc1 | 28.3% |
| Cc1ccc(/C=C/c2c(C(=O)/C=C/c3ccccc3)c(C)nc3ccccc23)cc1 | 38.1% |
| COc1cc2nc(Cl)nc(Nc3cccc(C(=O)/C=C/c4ccc(F)cc4)c3)c2cc1OC | 74.3% |
| NCCOc1ccccc1/C=C1\c2ccccc2-c2ccc([N+](=O)[O-])cc21 | -36.1% (active) |
| O=Nc1c(-c2c(O)[nH]c3cc(Br)ccc23)[nH]c2ccccc12 | -34.2% (active) |
| N#C/C(=C/N1C(=O)/C(=C/c2ccc([N+](=O)[O-])cc2)SC1=S)c1nc2ccccc2s1 | 84% |
| CS(=O)(=O)c1ccc(-c2[nH]c3ccc(F)cc3c2/C=N/O)cc1 | 93.7% |
| CC(=O)Nc1cccc(Nc2nc(N[C@@H](C)c3ccccc3)c3ccccc3n2)c1 | -39.8% (active) |
| N#CC1=C(N)n2nc(-c3ccncc3)nc2NC1c1cccc2ccccc12 (stereo not given) | 76.1% |
| COc1ccc(NC(=O)CSc2nnc(-c3ccc4nc(-c5ccc(OC)c(OC)c5)[nH]c4c3)o2)cc1OC | 92.7% |
| CCN(CC)CCNC(=O)c1ccc(NCN2C(=O)NC(c3ccccc3)(c3ccccc3)C2=O)cc1 | 101% and 111% |
| CNC(=O)c1ccc(C)c(-n2c(C)cc(OCc3ccc(F)cc3F)c(Br)c2=O)c1 | 53.4% and 63.5% |
| COc1ccc2c(c1)C(=O)/C(=C/c1ccc([N+](=O)[O-])o1)O2 | -49.4% (active) |
| C/C(=N/NC(N)=S)c1ccc(C)cc1 | 23.5% |
